# PubChem BioAssay
# Active and inactive are the calls of the source. Unless noted, no stated cut-off is given here; in the data, active means inhibition above about 80%; inactive means the rest.
# Legend:
# [1] = LFS_MB_P medulloblastoma growth inhibition, cell-based, chromothripsis tumors, cisplatin or BGB combos (AID 1671449); details: LFS_MB_P medulloblastoma cells;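 further: cells exposed for 96 hours; 0% = vehicle DMSO and 100% = killing by high DMSO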
# [2] = HDN33 neuroblastoma growth inhibition, cell-based, chromothripsis tumors, cisplatin or BGB combos (AID 1671450); details: HDN33 neuroblastoma cells, stronger effect = higher value;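 further: cells exposed to compound for four days; 0% = vehicle DMSO and 100% = cell killing by high DMSO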
# [3] = ICB984 medulloblastoma cell growth inhibition, synergistic combos for chromothripsis tumors, cisplatin or BGB combos (AID 1671451; call rule not given here;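 further: cells exposed for 96 hours before readout; 0% = vehicle DMSO and 100% = killing by high DMSO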); details: ICB984 medulloblastoma cells, drug combinations, stronger effect = higher value
# [4] = LFS_MB_1R medulloblastoma cell growth inhibition, synergistic combos for chromothripsis tumors, cisplatin or BGB combos (AID 1671452); details: LFS_MB_1R medulloblastoma cells, stronger effect = higher value;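 further: cells exposed for 96 hours before readout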
# [5] = HTB85 osteosarcoma cell growth inhibition, synergistic combos for chromothripsis tumors, BGB or cisplatin IC20 combos (AID 1671453); details: HTB85 osteosarcoma cells, drug combinations, stronger effect = higher value;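 further: cells exposed for 96 hours before readout; 0% = vehicle DMSO and 100% = high DMSO killing control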
# [6] = CRL2098 osteosarcoma cell growth inhibition, synergistic combos for chromothripsis tumors, BGB or cisplatin IC20 combos (AID 1671454); details: CRL2098 osteosarcoma cells, drug combinations, stronger effect = higher value;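 further: cells exposed for 96 h before readout; 0% = vehicle DMSO and 100% = killing by high DMSO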
# [7] = HD-MB03 medulloblastoma cell growth inhibition, synergistic combos for chromothripsis tumors, BGB or cisplatin IC20 combos (AID 1671455; in the data active means inhibition above about 83%;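 further: 0% = vehicle DMSO and 100% = high DMSO as cytotoxic control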); details: HD-MB03 medulloblastoma cells, stronger effect = higher value
# [8] = UWB1.289 ovarian carcinoma cell growth inhibition, synergistic combos for chromothripsis tumors, BGB or cisplatin combos (AID 1671456); details: UWB1.289 ovarian carcinoma cells, stronger effect = higher value;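 further: cells exposed to compound for four days; 0% = vehicle DMSO and 100% = killing by high DMSO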
# [9] = LFS_MB_2R medulloblastoma cell growth inhibition, synergistic combos for chromothripsis tumors, cisplatin combos (AID 1671457); details: LFS_MB_2R medulloblastoma cells, stronger effect = higher value;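 further: cells exposed to compound for four days before readout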
# [10] = MDA-MB-436 breast carcinoma cell growth inhibition, synergistic combos for chromothripsis tumors, BGB or cisplatin combos (AID 1671458; call rule not given here;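 further: cells exposed for 96 hours; 0% = vehicle DMSO and 100% = killing by high DMSO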); details: MDA-MB-436 breast carcinoma growth inhibition, drug combinations, stronger effect = higher value
# [11] = UWB1.289_BRCA1 ovarian cancer growth, cell-based, BGB or cisplatin combinations (AID 1671459); details: UWB1.289 BRCA1 ovarian carcinoma, drug combinations, stronger effect = higher value
# [12] = human astrocyte viability loss, single and combined drugs, cytotoxicity control for chromothriptic childhood tumor combination screen, cell-based, BGB or cisplatin IC20 combos (AID 1671460); details: Human astrocytes, drug combinations, stronger effect = higher value;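 further: cells exposed to compounds for 96 hours before viability readout; 0% = vehicle and 100% = killing control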
# [13] = growth inhibition of BT084 medulloblastoma cells, cell-based, ICGC_MB145, cisplatin and BGB IC40 combos (AID 1671461); details: drug combinations, stronger effect = higher value;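 further: cells exposed to drugs for 96 hours; 0% = vehicle DMSO and 100% = high DMSO full killing control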
# [14] = growth inhibition of RCMB18 medulloblastoma cells, cell-based, cisplatin and BGB IC40 combos (AID 1671462); details: stronger effect = higher value;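 further: cells exposed to compound for four days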
# [15] = growth inhibition of CRL1545 osteosarcoma cells, cell-based, cisplatin and BGB IC20 combos (AID 1671464); details: stronger effect = higher value;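 further: cells exposed to compound for 96 hours before readout; 0% = vehicle DMSO and 100% = high DMSO killing control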
# [16] = measured here: combination with BGB IC40, at 0.05 µM
# [17] = measured here: with BGB IC20 combination, at 0.5 µM
# [18] = measured here: with cisplatin IC20 combination, at 0.5 µM
# [19] = measured here: combination with cisplatin, at 0.5 µM
# [20] = measured here: combination with cisplatin, at 5 µM
structure (smiles),measurement,setting,value
C=C1CCC(O)CC1=CC=C1CCCC2(C)C1CCC2C(C)C=CC(C)C(C)C (stereo not drawn),inhibition,"[1]; at 0.5 µM, stronger effect = higher value",-12.3% (inactive)
same,inhibition,"[1]; measured here: combination with BGB IC20, at 0.005 µM",-24.6%
same,inhibition,"[1]; measured here: combination with BGB IC40, at 0.005 µM",-11.2%
same,inhibition,[1]; [16],-19.6%
same,inhibition,"[1]; measured here: combination with cisplatin, at 0.5 µM, stronger effect = higher value",-17.3%
same,inhibition,"[1]; measured here: combination with cisplatin, at 5 µM, stronger effect = higher value",-80.9%
same,inhibition,"[2]; BGB combo, at 5 µM",-2.75%
same,inhibition,[2]; at 0.5 µM,5.6% (inactive)
same,inhibition,"[2]; cisplatin combo, at 5 µM",6.61%
same,inhibition,[2]; [17],7.28%
same,inhibition,[2]; [18],3.61%
same,inhibition,"[2]; single agent, at 5 µM",5.11%
same,inhibition,"[3]; BGB IC20 combo, at 0.005 µM",-16.8%
same,inhibition,"[3]; BGB IC40 combo, at 0.005 µM",-28.1%
same,inhibition,"[3]; BGB IC40 combo, at 0.05 µM",22.2%
same,inhibition,[3]; at 0.5 µM,-8.49% (inactive)
same,inhibition,"[3]; cisplatin combo, at 0.05 µM",22.2%
same,inhibition,"[3]; cisplatin combo, at 0.5 µM",-55.6%
same,inhibition,"[3]; cisplatin combo, at 5 µM",-22.2%
same,inhibition,"[3]; measured here: 5 uM single agent, at 5 µM",-22.8%
same,inhibition,[4]; at 0.5 µM,14.3% (inactive)
same,inhibition,[4]; [16],15.9%
same,inhibition,[4]; [19],28.4%
same,inhibition,[4]; [20],4%
same,inhibition,[5]; at 0.5 µM,-12.4% (inactive)
same,inhibition,"[5]; measured here: with BGB IC20, at 0.5 µM",-26.3%
same,inhibition,"[5]; measured here: with BGB IC20, at 5 µM",9.36%
same,inhibition,"[5]; measured here: with cisplatin IC20, at 0.5 µM",-19%
same,inhibition,"[5]; measured here: with cisplatin IC20, at 5 µM",1.54%
same,inhibition,"[5]; single agent, at 5 µM",12%
same,inhibition,[6]; at 0.5 µM,-3.6% (inactive)
same,inhibition,"[6]; measured here: combination with BGB at IC20, at 0.5 µM",-1.76%
same,inhibition,"[6]; measured here: combination with cisplatin at IC20, at 0.5 µM",19.2%
same,inhibition,[7]; at 0.5 µM,-7.66% (inactive)
same,inhibition,"[7]; measured here: combo with BGB at IC20, at 0.5 µM",-6.27%
same,inhibition,"[7]; measured here: combo with cisplatin at IC20, at 0.5 µM",-11.7%
same,inhibition,[8]; at 0.5 µM,-2.68% (inactive)
same,inhibition,"[8]; measured here: inhibition with BGB combination, at 0.05 µM",-16.7%
same,inhibition,"[8]; measured here: inhibition with cisplatin combination, at 0.05 µM",-7.51%
same,inhibition,[9]; at 0.5 µM,-22.6% (inactive)
same,inhibition,[9]; [19],-24.1%
same,inhibition,[9]; [20],-14.6%
same,inhibition,[10]; at 0.5 µM,-12.5% (inactive)
same,inhibition,"[10]; measured here: BGB combination, at 0.5 µM",-17.5%
same,inhibition,"[10]; measured here: BGB combination, at 5 µM",-14.8%
same,inhibition,"[10]; measured here: cisplatin combination, at 0.5 µM",-15.7%
same,inhibition,"[10]; measured here: cisplatin combination, at 5 µM",-13.9%
same,inhibition,"[11]; BGB combination, concentration series, at 5 µM",18.4%
same,inhibition,[11]; at 0.5 µM,-4.82% (inactive)
same,inhibition,"[11]; cisplatin combination, concentration series, at 5 µM",27.5%
same,inhibition,[12]; at 0.5 µM,2.39% (inactive)
same,inhibition,"[12]; measured here: combo with BGB IC20, at 0.5 µM",0.485%
same,inhibition,"[12]; measured here: combo with cisplatin IC20, at 0.5 µM",-12%
same,inhibition,[13]; at 0.5 µM,-17.5% (inactive)
same,inhibition,"[13]; cisplatin combination, at 0.5 µM",-35.1%
same,inhibition,"[13]; cisplatin combination, at 5 µM",-77.9%
same,inhibition,"[13]; measured here: BGB IC40 combination 0.05 uM, at 0.05 µM",22.6%
same,inhibition,"[13]; single agent, at 5 µM",-13.5%
same,inhibition,[14]; at 0.5 µM,-6.63% (inactive)
same,inhibition,"[14]; cisplatin combo, at 5 µM",-19.4%
same,inhibition,"[14]; measured here: BGB IC40 combination, at 0.05 µM",-24%
same,inhibition,[14]; [19],-21.7%
same,inhibition,"[14]; single agent, at 5 µM",-13.3%
same,inhibition,[15]; at 0.5 µM,-21.7% (inactive)
same,inhibition,[15]; [17],16.4%
same,inhibition,[15]; [18],-40.8%
same,inhibition,"[15]; single agent, at 0.05 µM",37.2%
same,inhibition,"[15]; single agent, at 5 µM",10.9%
